Molecules are shown by their SMILES. About 83,000 compounds went through this panel and 20% of them were active in at least one assay; those are over-represented in the sample as a whole.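 Step 1: grow cells in 96-well plates. Step 2: add test compound at a single concentration. Step 3: incubate 48 h. Step 4: record percent growth.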 Unmarked numbers belong to inactive results. Active and inactive are the calls of the source. How the source made its calls: active means growth percent below 10; inactive means the rest.

Test in all cases: NCI-60 one-dose screen, 48 h (100 = growth as untreated, 0 = no growth, -100 = all killed)
Common to all, as to conditions: 10 µM unless noted

Test [1] concerns SR leukemia.
In test [2] the test system is RPMI-8226 leukemia.
Test [3] deals with OVCAR-8 ovarian.
Test [4] concerns OVCAR-5 ovarian.
The test system of test [5] is OVCAR-4 ovarian.
Test [6] deals with SK-OV-3 ovarian.
In test [7] the test system is IGROV1 ovarian.
The subject of test [8] is HS 578T breast.
Test [9] has as its system NCI/ADR-RES ovarian.
The test system of test [10] is T-47D breast.
In test [11] the test system is BT-549 breast.
Test [12] relates to MDA-MB-435 melanoma.
Test [13] relates to SW-620 colon.
The test system of test [14] is MCF7 breast.
Test [15] relates to HCT-116 colon.
Test [16] concerns HCC-2998 colon.
Test [17] concerns KM12 colon.
Test [18] relates to OVCAR-3 ovarian.

Take `O=C1[C@H]2Cc3c([nH]c4ccccc34)[C@H](c3ccc(Cl)cc3)N2C(=O)CN1C1CCN(CC2CCCCC2)CC1`: the growth in test [1] is -5.73% (active); in test [2], 23.4%; in test [3] it was 74.9%; in test [4], 96.1%; in [5], 72.7%; in test [6] it was 93.8%. In addition, the growth in [7] was 72.2%; in test [8], 74.4%; in test [9] it was 68.5%; in test [10], 93%; in test [11], 70.8%; in test [12], 62.3%. Further, the growth in test [13] was 72.5%; in [14] it was 16.2%; in [15] it was 5.7% (active); in test [16] it was 53.4%; in [17], 62%.

`O=C1[C@@H]2Cc3c([nH]c4ccccc34)[C@H](c3ccc(Br)cc3)N2C(=O)CN1C1CCN(Cc2c(Cl)cccc2Cl)CC1`: the growth in test [1] was 91.7%; in [2] it was 79.9%; in [3], 94.6%; in test [4], 99.4%; in test [5], 86.2%; in test [6], 86.7%. Moreover, the growth in test [7] was 84.7%; in test [8], 90.1%; in test [9], 90.9%; in [10], 88.5%; in test [11], 110%; in test [12], 100%. In addition, the growth in test [13] was 92.7%; in test [14], 68.3%; in test [15], 78.8%; in [16], 101%; in test [17], 99.1%.

`c1ccc(-c2cn3c(-c4c[nH]c5ccccc45)csc3n2)cc1`: the growth in [1] was 61.7%; in [2] it was 31.2%; in [3] it was 65.5%; in test [4] it was 87.8%; in test [5] it was 61.9%; in test [6] it was 87.3%. Also, the growth in [7] is 62.2%; in [8], 68.9%; in test [9], 91.8%; in test [10] it was 31.9%; in [11], 41.4%; in test [12], 74.7%. The growth in test [13] was 72.1%; in [14], 40.3%; in [15], 64.5%; in test [16], 71.3%; in test [17] it was 44.7%.

For `O=C1[C@H]2Cc3c([nH]c4ccccc34)[C@H](c3ccc(Br)cc3)N2C(=O)CN1C1CCN(CC2CCCCC2)CC1`, the growth in test [1] is -12.7% (active); in [2], 43.2%; in [3] it was 85.4%; in [4], 106%; in test [5], 82.7%; in test [6], 87.9%. Further, the growth in test [7] was 82.2%; in [8], 78%; in test [9], 75.2%; in test [10], 97.9%; in test [11], 96.5%; in test [12], 85.1%. Also, the growth in [13] was 79.7%; in [14], 25.8%; in [15], 18%; in [16], 67.8%; in test [17] it was 77%.

In the case of `O=C1Nc2cc(Cl)ccc2/C1=C\c1ccc(OCc2ccccc2)cc1`, the growth in test [1] is 105%; in [2], 107%; in [3] it was 100%; in [4] it was 101%; in test [5], 96.3%; in test [6], 103%. The growth in [7] was 91.6%; in test [8] it was 96.7%; in test [9], 104%; in test [10], 95.7%; in [11], 101%; in test [12] it was 99.4%. In addition, the growth was 99.4% in test [13]; 61.6% in test [14]; 97.7% in test [15]; 102% in test [16]; 95.1% in test [17].

As to `CN(C)c1ccc(-c2cc(-c3c[nH]c4ccccc34)nc(N)c2C#N)cc1`, the growth is 9.16% (active) in test [1]; 4.44% (active) in test [2]; 25.6% in test [3]; 48.8% in [4]; 69.5% in test [5]; 30.9% in [6]. Further, the growth in test [7] was 42.2%; in test [8], 35.6%; in test [9] it was 14.9%; in test [10], 39.9%; in [11], 27.8%; in [12], 13.6%. For the same compound, the growth in test [13] is 21.4%; in test [14] it was 28%; in test [15] it was 14.5%; in test [16], 49.7%; in test [17] it was 18.2%.

`Cn1c(SCC(=O)c2ccc(F)cc2)nc2ccccc2c1=O`: the growth in test [1] was 93%; in test [2], 76.5%; in test [3] it was 94.5%; in test [4] it was 105%; in test [5], 79.1%; in test [6] it was 95.7%. For the same compound, the growth was 88.7% in [7]; 104% in test [18]; 101% in test [8]; 62.5% in test [10]; 97% in test [11]; 108% in test [12]. Also, the growth in [13] was 108%; in test [14] it was 72.7%; in [15], 89.1%; in test [16] it was 104%; in test [17], 98.1%.

Take `CS(=O)(=O)c1nccc(-c2c(-c3cccc(OCc4ccc(Cl)c(C(F)(F)F)c4)c3)nc3sccn23)n1`: the growth in [1] was 9.33% (active); in [2], -16.8% (active); in test [3], 99.3%; in test [4], 101%; in [5] it was 71.9%; in [6], 104%. For the same compound, the growth was 34.1% in [7]; 41.1% in [8]; 98.2% in test [9]; -45.6% (active) in test [10]; 101% in [11]; 103% in [12]. Moreover, the growth in test [13] was 61.2%; in [14] it was -67.8% (active); in [15], 70.4%; in test [16] it was -50.1% (active); in test [17] it was 37%.

On to `O=C(N/N=C/c1cc2ccccc2nc1Cl)c1cc(-c2nc3ccccc3[nH]2)nc2ccccc12`, for which the growth in test [1] was 83.6%; in test [2], 82.7%; in [3], 96.3%; in test [4], 106%; in [5], 86.3%; in test [6], 106%. The growth in [7] is 87.5%; in test [8], 108%; in test [9], 93.3%; in test [10] it was 67.5%; in [11], 85.9%; in [12], 101%. In addition, the growth in test [13] is 101%; in test [14], 89.7%; in test [15] it was 98.8%; in test [16], 104%; in [17] it was 97.2%.

The record behind these values is PubChem BioAssay (NCI).
